From the supplement of paper PMC10849652
The full data set covers some 7,900 targets. This sample favours those with a hit. About 0.6% of all pairs of compound and target were hits. Unmarked numbers belong to inactive results.

Key:
Assay in all cases: log2 fold change, soluble protein after heating vs DMSO (PISA); higher = thermal stabilisation; K562 cells, 10 uM, 30 min; active = over 0.2 and 3.5 SD of the protein, either way, in both replicates (recomputed)
IRAK-1-4 Inhibitor I = compound: C1COCCN1CCN2C3=CC=CC=C3N=C2NC(=O)C4=CC(=CC=C4)[N+](=O)[O-] [IRAK-1-4 Inhibitor I]
How it was run: (§1)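 K562 cells at 2×10^6 cells/mL were treated with 10 μM compound for 30 min. Aliquots were heated for 3 min across 48°C-58°C, pooled, and extracted in PBS with 0.5% NP-40 at 4°C; soluble protein was the supernatant after 21,000xg for 90 min. Soluble protein was quantified by TMTpro 16plex LC-MS/MS with channel sums equalised, and reported as log2 fold change in thermal stability against DMSO controls, with values from duplicates.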

ibrutinib = compound: C=CC(=O)N1CCC[C@@H](n2nc(-c3ccc(Oc4ccccc4)cc3)c3c(N)ncnc32)C1 [ibrutinib]
How it was run: as §1

[1] = compound: CC(=O)c1cnc2ccc(-c3cc(Cl)c(O)c(Cl)c3)nc2c1N[C@H]1CC[C@H](CN(C)C)CC1
How it was run: as §1

ralimetinib = compound: CC(C)(C)Cn1c(N)nc2ccc(-c3[nH]c(C(C)(C)C)nc3-c3ccc(F)cc3)nc21 [ralimetinib]
How it was run: as §1

[2] = compound: CC(C)(O)CC(=O)NCCn1ccc2ncnc(Nc3ccc(Oc4cccc(C(F)(F)F)c4)c(Cl)c3)c21
How it was run: as §1

[3] = compound: CC(C)C1=C2N=C(C=C(N2N=C1)NCC3=CC=CC=C3)NCCCCCCN
How it was run: as §1

[4] = compound: CC(C)C[C@@H](C=O)NC(=O)[C@H](CC(C)C)NC(=O)[C@H](CC(C)C)NC(=O)OCc1ccccc1
How it was run: as §1

pinometostat = compound: CC(C)N(C[C@H]1O[C@@H](n2cnc3c(N)ncnc32)[C@H](O)[C@@H]1O)[C@H]1C[C@@H](CCc2nc3cc(C(C)(C)C)ccc3[nH]2)C1 [pinometostat]
How it was run: as §1

[5] = compound: CC1=C(C(CC(=O)N1)C2=CC=C(C=C2)C(F)(F)F)C(=O)NC3=C(C=C4C(=C3)C=NN4)F
How it was run: as §1

[6] = compound: CC1=C(C2=C(C=C1)C(=O)C3=CC=CC=C3N2CCCN)C
How it was run: as §1

[7] = compound: CC1=C(C=C(C=C1)NC(=O)C2=CC(=CC=C2)C(C)(C)C#N)NC3=CC4=C(C=C3)N=CN(C4=O)C
How it was run: as §1

[8] = compound: CC1=C(C=C(C=C1)NC(=O)C2=CC(=CC=C2)N(C)C)NC(=O)C3=CC=C(C=C3)O
How it was run: as §1

[9] = compound: CC1=CC=C(C=C1)SC2=C3C=C(SC3=CN=C2)C(=O)N
How it was run: as §1

[10] = compound: CC1=NC(=CC=C1)C2=C(N=C(N2)C(C)(C)C)C3=CC4=NC=CN=C4C=C3
How it was run: as §1

Nexturastat A = compound: CCCCN(Cc1ccc(C(=O)NO)cc1)C(=O)Nc1ccccc1 [Nexturastat A]
How it was run: as §1

vemurafenib = compound: CCCS(=O)(=O)Nc1ccc(F)c(C(=O)c2c[nH]c3ncc(-c4ccc(Cl)cc4)cc23)c1F [vemurafenib]
How it was run: as §1

[11] = compound: CCCS(=O)(=O)Nc1ccc(F)c(C(=O)c2c[nH]c3ncc(Cl)cc23)c1F
How it was run: as §1

[12] = compound: CCCc1cc(C)[nH]c(=O)c1CNC(=O)c1cc(-c2ccnc(N3CCN(C)CC3)c2)cc2c1cnn2C(C)C
How it was run: as §1

givinostat = compound: CCN(CC)Cc1ccc2cc(COC(=O)Nc3ccc(C(=O)NO)cc3)ccc2c1 [givinostat]
How it was run: as §1

barasertib = compound: CCN(CCCOc1ccc2c(Nc3cc(CC(=O)Nc4cccc(F)c4)[nH]n3)ncnc2c1)CCOP(=O)(O)O [barasertib]
How it was run: as §1

Sequence of UniProt P23919 (P23919 whole entry, looked up): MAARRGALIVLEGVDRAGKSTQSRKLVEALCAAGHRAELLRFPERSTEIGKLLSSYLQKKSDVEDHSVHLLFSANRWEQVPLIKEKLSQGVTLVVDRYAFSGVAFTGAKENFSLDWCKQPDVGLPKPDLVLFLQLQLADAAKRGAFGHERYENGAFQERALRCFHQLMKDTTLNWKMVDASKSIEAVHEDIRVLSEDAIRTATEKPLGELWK
Sequence of UniProt P39880 (P39880 whole entry, looked up): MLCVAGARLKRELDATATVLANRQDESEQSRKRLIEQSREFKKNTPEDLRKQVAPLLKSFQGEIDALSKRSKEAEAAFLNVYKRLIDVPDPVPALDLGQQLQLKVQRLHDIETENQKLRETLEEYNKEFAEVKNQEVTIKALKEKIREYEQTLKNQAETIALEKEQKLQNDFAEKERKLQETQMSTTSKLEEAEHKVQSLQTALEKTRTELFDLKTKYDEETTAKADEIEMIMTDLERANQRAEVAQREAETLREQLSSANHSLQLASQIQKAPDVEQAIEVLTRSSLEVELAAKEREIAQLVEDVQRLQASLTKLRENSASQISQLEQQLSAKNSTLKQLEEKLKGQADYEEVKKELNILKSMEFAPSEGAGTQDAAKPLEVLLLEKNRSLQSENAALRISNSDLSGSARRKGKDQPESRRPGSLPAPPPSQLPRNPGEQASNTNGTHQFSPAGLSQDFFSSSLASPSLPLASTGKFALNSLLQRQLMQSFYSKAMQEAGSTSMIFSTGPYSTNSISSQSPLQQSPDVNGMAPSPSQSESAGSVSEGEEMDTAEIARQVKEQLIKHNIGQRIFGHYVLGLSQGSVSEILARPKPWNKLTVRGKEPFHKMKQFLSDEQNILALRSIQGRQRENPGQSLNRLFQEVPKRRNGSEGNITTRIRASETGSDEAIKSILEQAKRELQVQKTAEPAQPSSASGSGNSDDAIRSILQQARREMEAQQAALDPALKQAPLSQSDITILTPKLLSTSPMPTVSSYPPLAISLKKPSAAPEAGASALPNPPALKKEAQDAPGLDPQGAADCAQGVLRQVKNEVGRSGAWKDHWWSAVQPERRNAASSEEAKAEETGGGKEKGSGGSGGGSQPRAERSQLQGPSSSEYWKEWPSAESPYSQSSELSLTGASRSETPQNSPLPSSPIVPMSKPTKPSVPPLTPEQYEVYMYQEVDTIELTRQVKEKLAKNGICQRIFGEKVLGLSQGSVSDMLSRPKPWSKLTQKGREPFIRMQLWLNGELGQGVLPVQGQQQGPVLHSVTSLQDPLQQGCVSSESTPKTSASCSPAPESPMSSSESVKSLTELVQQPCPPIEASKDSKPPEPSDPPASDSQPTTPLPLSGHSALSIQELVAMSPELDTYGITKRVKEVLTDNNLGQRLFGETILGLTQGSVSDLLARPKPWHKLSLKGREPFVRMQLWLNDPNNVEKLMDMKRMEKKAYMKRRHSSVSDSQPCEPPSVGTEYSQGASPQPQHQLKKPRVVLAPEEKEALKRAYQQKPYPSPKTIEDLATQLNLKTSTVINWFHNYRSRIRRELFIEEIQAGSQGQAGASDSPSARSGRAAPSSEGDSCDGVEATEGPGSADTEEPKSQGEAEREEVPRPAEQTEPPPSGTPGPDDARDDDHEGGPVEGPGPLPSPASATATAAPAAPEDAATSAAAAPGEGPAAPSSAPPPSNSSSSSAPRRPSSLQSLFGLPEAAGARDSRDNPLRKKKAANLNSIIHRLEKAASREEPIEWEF
Sequence of UniProt Q6P2E9 (Q6P2E9 whole entry, looked up): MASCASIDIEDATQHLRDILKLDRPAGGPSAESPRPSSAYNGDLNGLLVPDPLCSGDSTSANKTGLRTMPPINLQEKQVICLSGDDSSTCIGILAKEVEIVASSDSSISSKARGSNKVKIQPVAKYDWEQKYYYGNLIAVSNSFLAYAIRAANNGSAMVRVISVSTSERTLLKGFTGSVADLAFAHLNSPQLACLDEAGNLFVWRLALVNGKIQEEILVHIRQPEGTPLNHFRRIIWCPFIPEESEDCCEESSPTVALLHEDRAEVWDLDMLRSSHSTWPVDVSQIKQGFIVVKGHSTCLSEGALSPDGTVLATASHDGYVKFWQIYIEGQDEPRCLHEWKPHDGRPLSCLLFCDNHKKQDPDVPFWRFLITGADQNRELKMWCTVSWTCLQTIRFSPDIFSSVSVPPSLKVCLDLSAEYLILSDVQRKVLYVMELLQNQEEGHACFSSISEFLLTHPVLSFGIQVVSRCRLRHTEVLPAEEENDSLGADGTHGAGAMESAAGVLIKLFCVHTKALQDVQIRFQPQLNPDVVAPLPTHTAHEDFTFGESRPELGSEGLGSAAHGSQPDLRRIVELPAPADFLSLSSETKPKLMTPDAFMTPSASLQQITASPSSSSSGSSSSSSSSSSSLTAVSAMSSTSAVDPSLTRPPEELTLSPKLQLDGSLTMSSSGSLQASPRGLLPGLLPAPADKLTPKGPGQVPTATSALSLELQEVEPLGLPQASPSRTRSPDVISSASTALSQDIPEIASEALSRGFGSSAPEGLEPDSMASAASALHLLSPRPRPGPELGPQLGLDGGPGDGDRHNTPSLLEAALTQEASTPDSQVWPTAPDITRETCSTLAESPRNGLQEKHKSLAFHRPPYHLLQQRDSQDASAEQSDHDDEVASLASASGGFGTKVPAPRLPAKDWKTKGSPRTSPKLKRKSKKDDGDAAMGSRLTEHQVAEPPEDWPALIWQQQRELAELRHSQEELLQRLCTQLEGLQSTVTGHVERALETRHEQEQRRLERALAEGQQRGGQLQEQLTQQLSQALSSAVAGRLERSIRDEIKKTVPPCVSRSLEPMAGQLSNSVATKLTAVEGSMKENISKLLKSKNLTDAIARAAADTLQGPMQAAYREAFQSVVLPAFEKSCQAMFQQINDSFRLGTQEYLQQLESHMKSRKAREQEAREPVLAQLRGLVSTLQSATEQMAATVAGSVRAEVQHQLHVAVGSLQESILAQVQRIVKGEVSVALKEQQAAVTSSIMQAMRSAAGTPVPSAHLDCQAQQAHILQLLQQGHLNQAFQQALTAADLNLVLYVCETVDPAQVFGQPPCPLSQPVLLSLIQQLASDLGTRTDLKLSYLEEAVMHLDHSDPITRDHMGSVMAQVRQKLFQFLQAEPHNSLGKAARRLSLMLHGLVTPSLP
Sequence of UniProt P09622 (P09622 whole entry, looked up): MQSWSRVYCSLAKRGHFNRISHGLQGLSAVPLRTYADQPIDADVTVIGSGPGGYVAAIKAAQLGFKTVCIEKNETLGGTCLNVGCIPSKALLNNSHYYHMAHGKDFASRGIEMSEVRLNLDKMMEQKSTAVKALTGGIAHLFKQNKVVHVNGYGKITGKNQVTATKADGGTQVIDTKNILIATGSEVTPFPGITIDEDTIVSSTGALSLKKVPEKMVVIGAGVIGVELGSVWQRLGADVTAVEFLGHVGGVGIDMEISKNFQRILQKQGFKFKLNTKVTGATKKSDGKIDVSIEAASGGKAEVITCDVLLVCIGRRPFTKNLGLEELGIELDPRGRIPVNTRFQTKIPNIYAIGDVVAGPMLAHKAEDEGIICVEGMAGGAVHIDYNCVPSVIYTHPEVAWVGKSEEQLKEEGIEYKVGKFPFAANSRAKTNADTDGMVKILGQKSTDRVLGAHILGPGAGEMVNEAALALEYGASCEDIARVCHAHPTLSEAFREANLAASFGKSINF
Sequence of UniProt Q13948 (Q13948 whole entry, looked up): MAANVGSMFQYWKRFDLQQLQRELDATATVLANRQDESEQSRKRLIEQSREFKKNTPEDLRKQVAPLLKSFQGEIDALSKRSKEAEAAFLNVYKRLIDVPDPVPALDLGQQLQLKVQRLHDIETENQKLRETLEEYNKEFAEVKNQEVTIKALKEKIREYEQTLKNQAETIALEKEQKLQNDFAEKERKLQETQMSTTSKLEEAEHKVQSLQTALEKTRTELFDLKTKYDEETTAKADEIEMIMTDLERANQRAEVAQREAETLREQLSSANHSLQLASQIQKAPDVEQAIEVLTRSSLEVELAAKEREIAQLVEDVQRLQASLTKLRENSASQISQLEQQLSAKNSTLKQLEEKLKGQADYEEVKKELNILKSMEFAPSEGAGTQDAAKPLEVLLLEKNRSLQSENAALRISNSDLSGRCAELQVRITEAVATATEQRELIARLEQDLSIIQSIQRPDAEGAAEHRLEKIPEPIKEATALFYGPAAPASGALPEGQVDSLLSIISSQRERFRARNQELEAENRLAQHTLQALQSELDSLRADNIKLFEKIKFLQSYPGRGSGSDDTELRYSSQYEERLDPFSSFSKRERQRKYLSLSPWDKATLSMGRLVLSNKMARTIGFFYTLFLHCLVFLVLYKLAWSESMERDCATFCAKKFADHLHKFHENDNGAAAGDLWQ
Sequence of UniProt Q16643 (Q16643 whole entry, looked up): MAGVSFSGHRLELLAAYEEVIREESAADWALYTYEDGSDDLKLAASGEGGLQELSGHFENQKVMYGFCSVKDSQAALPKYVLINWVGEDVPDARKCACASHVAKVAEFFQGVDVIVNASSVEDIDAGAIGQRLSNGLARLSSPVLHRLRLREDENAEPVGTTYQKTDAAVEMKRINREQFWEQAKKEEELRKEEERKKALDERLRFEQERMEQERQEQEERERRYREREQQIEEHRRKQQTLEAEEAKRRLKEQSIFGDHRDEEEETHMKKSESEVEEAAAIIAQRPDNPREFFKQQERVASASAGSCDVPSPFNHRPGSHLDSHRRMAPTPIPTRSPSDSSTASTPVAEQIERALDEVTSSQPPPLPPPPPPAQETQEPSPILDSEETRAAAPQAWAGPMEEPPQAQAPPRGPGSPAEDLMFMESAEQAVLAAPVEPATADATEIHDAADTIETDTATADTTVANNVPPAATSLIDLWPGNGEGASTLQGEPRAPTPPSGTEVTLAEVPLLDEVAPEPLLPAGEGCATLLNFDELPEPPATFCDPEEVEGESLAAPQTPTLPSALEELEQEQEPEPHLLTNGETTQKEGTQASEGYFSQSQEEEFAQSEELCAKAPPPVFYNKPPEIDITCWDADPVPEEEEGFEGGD

Target | log2 fold change (IRAK-1-4 Inhibitor I) | log2 fold change (ibrutinib) | log2 fold change [1] | log2 fold change (ralimetinib) | log2 fold change [2] | log2 fold change [3] | log2 fold change [4] | log2 fold change (pinometostat) | log2 fold change [5] | log2 fold change [6] | log2 fold change [7] | log2 fold change [8] | log2 fold change [9] | log2 fold change [10] | log2 fold change (Nexturastat A) | log2 fold change (vemurafenib) | log2 fold change [11] | log2 fold change [12] | log2 fold change (givinostat) | log2 fold change (barasertib)
EDC4 (UniProt Q6P2E9) | -0.041 | -0.001 | -0.387 (active) | 0.019 | 0.007 | -0.181 | 0.022 | 0.05 | -0.016 | -0.032 | 0.004 | -0.048 | -0.022 | -0.035 | 0.022 | 0.035 | 0.03 | 0.029 | 0.031 | 0.057
CTSV (UniProt O60911) | 0.032 | -0.002 | 0.09 | -0.035 | -0.005 | -0.917 (active) | 0.14 | 0.011 | -0.054 | 0.125 | 0 | 0.019 | 0 | -0.017 | -0.043 | -0.021 | -0.006 | -0.062 | 0.194 | 0.032
DHRS7B (UniProt Q6IAN0) | 0.027 | -0.017 | -0.063 | 0.23 | 0.055 | 0.115 | -0.113 | -0.055 | -0.049 | -0.003 | -0.008 | -0.066 | -0.049 | -0.001 | 0.003 | 0.066 | 0.06 | 0.04 | -0.029 | -0.004
EXOC6 (UniProt Q8TAG9) | -0.046 | -0.007 | -0.014 | 0.102 | -0.084 | -0.397 (active) | 0.042 | 0.056 | 0.158 | 0.032 | -0.054 | -0.028 | 0.104 | 0.032 | 0.133 | 0.104 | 0.022 | 0.009 | 0.075 | -0.018
ESS2 (UniProt Q96DF8) | 0.032 | 0.025 | 0.031 | -0.009 | 0.013 | 0.002 | 0.136 | 0.056 | 0.099 | -0.021 | -0.085 | 0.091 | -0.024 | -0.018 | 0.032 | -0.01 | -0.013 | -0.075 | -0.01 | -0.025
CUX1 isoform 2 (UniProt Q13948) | 0.042 | 0.017 | -0.032 | 0.036 | -0.101 | 0.045 | 0.042 | 0.055 | 0.013 | 0.049 | -0.07 | 0.007 | -0.003 | -0.031 | 0.051 | 0.074 | 0.077 | -0.011 | -0.049 | 0.038
DHCR24 (UniProt Q15392) | -0.036 | 0.02 | 0.157 | 0.04 | 0.041 | 1.14 (active) | 0.022 | 0.05 | -0.104 | 0.212 | 0.248 | 0.01 | -0.003 | -0.043 | 0.004 | -0.114 | -0.012 | 0.434 | 1.21 (active) | 0.088
DDB1 (UniProt Q16531) | 0.038 | 0.026 | 0.002 | -0.053 | -0.008 | 0.071 | -0.017 | -0.03 | 0.022 | -0.001 | -0.012 | 0.011 | 0.006 | 0 | -0.036 | -0.012 | -0.003 | -0.027 | 0 | -0.01
CUX1 isoform 3 (UniProt P39880) | 0.019 | -0.033 | -0.032 | -0.065 | -0.047 | 0.008 | 0.116 | -0.018 | 0.015 | 0.153 | -0.039 | 0.016 | 0 | -0.001 | -0.013 | 0.043 | 0.025 | 0.065 | 0.002 | 0.013
DHRS3 (UniProt O75911) | 0 | 0.027 | -0.083 | 0.001 | 0.143 | 0.018 | -0.017 | -0.056 | -0.055 | 0.03 | 0.075 | -0.037 | 0.019 | 0.027 | -0.037 | -0.078 | -0.04 | -0.035 | -0.051 | -0.048
DLD (UniProt P09622) | 0.079 | 0.007 | 0.043 | -0.004 | -0.043 | -0.125 | -0.029 | 0.001 | 0.014 | -0.008 | -0.045 | 0.025 | 0.008 | 0.013 | -0.058 | -0.021 | -0.01 | 0.029 | -0.06 | 0
DUS3L (UniProt Q96G46) | 0 | 0.008 | -0.031 | 0.042 | -0.043 | 0.062 | -0.055 | -0.022 | -0.001 | -0.005 | 0.064 | -0.015 | -0.01 | 0.017 | -0.023 | 0.042 | 0.031 | 0.036 | -0.004 | 0.021
DBN1 isoform 3 (UniProt Q16643) | -0.06 | 0.099 | 0.061 | 0.072 | 0.151 | 0.047 | -0.02 | -0.005 | 0.05 | -0.091 | -0.079 | 0.045 | 0.016 | -0.002 | 0.104 | 0.075 | 0.032 | -0.062 | -0.026 | -0.038
EGLN1 (UniProt Q9GZT9) | 0.016 | -0.054 | -0.027 | -0.034 | -0.01 | -0.083 | 0.018 | 0.045 | -0.002 | -0.029 | -0.14 | 0.009 | -0.013 | 0.048 | -0.096 | -0.007 | 0.006 | 0.017 | -0.191 | 0.066
FAM83D (UniProt Q9H4H8) | 0 | -0.094 | 0.022 | 0.145 | -0.035 | -0.232 | -0.062 | 0.041 | -0.049 | 0.1 | 0.008 | -0.029 | 0.028 | 0.018 | 0.102 | 0.041 | 0.097 | 0.016 | 0.103 | 0.128
DTYMK (UniProt P23919) | 0.076 | -0.003 | -0.02 | -0.056 | -0.178 | -0.029 | -0.013 | 0.039 | -0.01 | 0.084 | -0.001 | 0.05 | 0 | 0.015 | -0.009 | -0.017 | -0.069 | -0.1 | -0.007 | -0.011
